Compounds without any hit were thinned out: in the full panel of roughly 83,000, 20% have a hit.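 In brief: 96-well plates, 48 h treatment, single concentration, percent growth endpoint.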 The source made the active and inactive calls. How the source made its calls: active means growth percent below 10; inactive means the rest.
tested on: HL-60(TB) leukemia; assay: NCI-60 one-dose screen, 48 h (100 = growth as untreated, 0 = no growth, -100 = all killed); settings: 10 µM unless noted

Compound | growth
O=C(CSc1nc2ccccc2[nH]1)c1ccc(N2CCOCC2)cc1 | 113% (inactive)
O=C(O)c1ccc(CO)o1 | 85.6% (inactive)
S=C(N/N=C/c1ccccn1)Nc1ccccn1 | -13.7% (active)
CNC(=O)c1cc(Oc2ccc(NC(=O)Nc3ccc(Cl)c(C(F)(F)F)c3)c(F)c2)ccn1 | -17.4% (active)
